# Reference: PubChem BioAssay (NCATS)
# Inconclusive results are not listed. A number with no mark means an inactive call. Active and inactive are the calls of the source. Calls come from the whole dose curve; as a rule, active = well fitted inhibition curve with a large enough effect; inconclusive = small, poorly fitted or top-dose-only effect; inactive = flat fitted curve, though single readings scatter.
# How the values were obtained:
# CRL-7250 = normal cell line; assay: Cytotoxic Profiling of Annotated Libraries Using Quantitative High-Throughput Screening (AID 1296008); conditions: Five cell lines viability, CellTiter-Glo ATP luminescence, 48-72 h; max response: hits give low values; note: potency is the fitted concentration of half-maximal effect; for max response: % is set by controls: 0 for no effect and ±100 for the full control effect
# How it was run: (§1)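 Compounds were pin-transferred onto cells and incubated 48 or 72 hr at 37 degree Celsius, 95% humidity. CellTiter-Glo was added, plates sat 10 min at room temperature, then ATP-coupled luminescence was imaged as the viability read-out.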
# HEK293 = assay: as above; conditions: Five cell lines viability, CellTiter-Glo ATP luminescence, 48-72 h; max response: hits give low values
# How it was run: as §1
# HaCat [1] = assay: as above; conditions: Five cell lines viability, CellTiter-Glo ATP luminescence, 48-72 h; max response: hits give low values
# How it was run: as §1
# NIH3T3 = assay: as above; conditions: Five cell lines viability, CellTiter-Glo ATP luminescence, 48-72 h; max response: hits give low values
# How it was run: as §1
# HACAT [2] = assay: qHTS assay to identify novel small-molecules to repurpose for Merkel cell carcinoma treatment (AID 1296009); conditions: MCC and control cell lines, CellTiter-Glo viability, 72 h; at 44.8 µM (top of the series) unless noted
# How it was run: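 Viability readout: ATP luminescence (CellTiter-Glo) after 72 hr drug exposure at 37 degree celsius. Dose-response format was 8 points for NPC and 11 points for MIPE; data normalized to in-plate controls.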
# Note: nearly all actives have a fitted effect of over 60% in size.
smiles,measurement,setting,value
CC(C)(C)c1ccc(C(=O)Nc2cc(Cl)c(Br)cc2C(=O)O)cc1,max response,CRL-7250,-0.778%
same,Potency,HEK293,23100 nM (active)
same,max response,HaCat [1],-1.9%
same,max response,NIH3T3,-19.1%
CNc1cc2[nH]c(=O)n(-c3ccc(NC(=O)NS(=O)(=O)c4ccc(Cl)s4)cc3)c(=O)c2cc1F,outcome,CRL-7250,inactive
same,max response,HEK293,-0.0272%
same,outcome,HaCat [1],inactive
same,max response,NIH3T3,2.24%
same,outcome,HACAT [2],inactive
Cc1ccc(NC(=O)c2ccc(CN3CCNCC3)cc2)cc1Nc1nccc(-c2cccnc2)n1,max response,CRL-7250,-21.4%
same,Potency,HEK293,10300 nM (active)
same,outcome,HaCat [1],inactive
same,outcome,NIH3T3,inactive
same,outcome,HACAT [2],inactive
CC(C)=C1C[C@@]2(C)C(=CC1=O)CC[C@@H](OC(=O)/C(C)=C/CO)[C@@H]2C,Potency,CRL-7250,3210 nM (active)
same,Potency,HEK293,1280 nM (active)
same,outcome,HaCat [1],inactive
same,max response,NIH3T3,-20.7%
same,outcome,HACAT [2],inactive
Cc1ccc(C(=O)Nc2ccc(CN3CCN(C)CC3)c(C(F)(F)F)c2)cc1C#Cc1cnc2[nH]ncc2c1,Potency,CRL-7250,58 nM (active)
same,Potency,HEK293,5800 nM (active)
same,Potency,HaCat [1],1640 nM (active)
same,Potency,NIH3T3,580 nM (active)
CCCCCCOC(=O)/N=C(\N)c1ccc(NCc2nc3cc(C(=O)N(CCC(=O)OCC)c4ccccn4)ccc3n2C)cc1,max response,CRL-7250,-1.92%
same,Potency,HEK293,18400 nM (active)
same,max response,HaCat [1],-18.9%
same,max response,NIH3T3,-4.93%
C/C1=C\[C@@H](C)C[C@@H](C)[C@@H](Cc2cnco2)OC(=O)/C(C)=C/[C@@H](C)C[C@@H](C)[C@@H](Cc2cnco2)OC1=O,Potency,CRL-7250,2520 nM (active)
same,Potency,HEK293,632 nM (active)
same,max response,HaCat [1],-7.73%
same,max response,NIH3T3,-16.6%
